# Source: PubChem (National Center for Advancing Translational Sciences (NCATS))
# HT1080-NT tox = kills 2HG-producing HT-1080-NT fibrosarcoma cells; HT-1080-NT fibrosarcoma viability, CellTiter-Glo ATP luminescence, 48 h; 360,000 tested, 1.6% active; Potency, µM (highest dose often 46.1 µM), for inactives: at the top dose activity, negative = less viability, most hits filed as cytotoxic;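 further: NT is the 2HG producing partner of a matched IDH1 knockdown line; potency means the concentration at half of the fitted maximal effect; 0% = DMSO-treated cells and -100% = media-only wells without cells; nearly all actives have a fitted effect of over 55% in size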
#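 Compounds were tested in concentration-response format on HT-1080-NT cells for 48 hours at 37 degrees C. Cell viability came from CellTiter-Glo luminescence; curves were classified by r2, response magnitude and activity.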
# HT1080 IDH1KD tx = HT-1080 IDH1 knockdown cell toxicity (counter line); HT-1080 IDH1 knockdown viability, ATP luminescence, 48 h; Potency, µM (highest dose often 46.1 µM), without a hit: at the top dose activity, negative = toxicity, actives largely listed as cytotoxic; 360,000 tested, 2% active;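 further: potency means the concentration at half of the fitted maximal effect; 0% = DMSO wells and -100% = cell-free medium wells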
#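 Luminescent ATP read-out (CellTiter-Glo, 10 min at room temperature) after 48 h compound exposure at 37 °C gave viability of IDH1-knockdown HT-1080 cells. Activity was normalised to DMSO and cell-free wells, then fitted as concentration-response curves.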
# uPA generation = inhibitors of cell surface uPA generation. cell surface uPA generation assay, qHTS. Potency, µM (series often up to 38.3 µM), for inactives: at the top dose activity change, negative = inhibition, usual class: inhibitors. 330,000 tested, 0.31% active. AID 540303; active means well fitted inhibition curve with a large enough effect; inconclusive means small, poorly fitted or top-dose-only effect; inactive means no such curve, though single readings can be large or run the other way; tested in mouse RAW 264.7 cells; further: potency means the concentration at half of the fitted maximal effect; nearly all actives have a fitted effect of over 55% in size
# TDP1 cell CPT = growth inhibition of DT40 Tdp1-/-;hTDP1 cells with camptothecin (screen for TDP1 inhibitors); Potency, µM (titrated, usually from 46.2 µM), for inactives: at the highest dose activity change, negative = growth inhibition, hits mostly inhibitors; chicken DT40 Tdp1-/-;hTDP1 cells + 20 nM CPT, ATP luminescence, 48 h; 420,000 tested, 12% active; further: potency means the concentration at half of the fitted maximal effect; nearly all actives have a fitted effect of over 55% in size
#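 Chicken DT40 Tdp1-/- cells stably complemented with human TDP1 were seeded at 400 cells/well in medium containing 20 nM camptothecin, exposed to pin-transferred compounds, and grown at 37 °C for at least 48 hr. Viability was read as ATP luminescence.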
# IL-1B inflam inh = inhibitors of inflammasome signaling (IL-1 beta secretion) | THP-1 LPS/ATP IL-1B secretion, AlphaLISA, 16 h; stronger effect = lower value | activity change, % at 57.5 µM | 360,000 tested, 4.7% active | AID 743279; in the data active means activity change below about -50%; inconclusive means mostly about -30% to -49%
#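 THP-1 cells pretreated 1 hr with compounds (up to 57.5 uM final), then stimulated with LPS (250 ng/mL final) plus ATP (1.25 mM final); secreted IL-1B measured by AlphaLISA after 16 hr, decreased signal indicating inhibition.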
# TDP1 cell noCPT = qHTS for Inhibitors of human tyrosyl-DNA phosphodiesterase 1 (TDP1): qHTS in cells in absence of CPT | DT40 Tdp1-/- hTDP1 cells, no CPT, ATP luminescence, 48 h | Potency, µM (top dose mostly 46.2 µM), without a hit: at the top dose activity change, negative = growth inhibition, most hits filed as inhibitors | 420,000 tested, 15% active; further: potency means the concentration at half of the fitted maximal effect; nearly all actives have a fitted effect of over 55% in size
#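 No-CPT arm: Tdp1-/-;hTDP1 DT40 cells (400/well) plus compounds, incubated ≥48 hr at 37 °C. Readout CellTiter-Glo luminescence.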
# * = called active by the depositor; ? = inconclusive; · = no result given; [ ] = remark or other dose. Sampled rows, rich in hits. Any-hit rate of the full collection: about 19%. Unless noted, the call rests on the fitted dose curve; in most records, active means well fitted curve in the direction sought with a large enough effect; inconclusive means small, poorly fitted or top-dose-only effect, or another doubt; inactive means no such curve, though single readings can be large; an effect the other way counts as inactive or inconclusive. Unless noted, on the % scale 0 is the no-effect control and ±100 the full control effect.
SMILES,HT1080-NT tox,HT1080 IDH1KD tx,uPA generation,TDP1 cell CPT,IL-1B inflam inh,TDP1 cell noCPT
CCc1cccc2c(C(=O)COC(=O)/C=C/c3ccc(O)c(OC)c3)c[nH]c12,-13%,?,8%,?,?,18µM*
C=Cc1ccc(Cn2c(C)c(CNCc3cccc(Br)c3)c(C(=O)O)c2C)cc1,·,·,·,5%,·,-13%
CCCc1nc2ccccc2c(C(=O)OC(C)C(=O)NCc2ccc3c(c2)OCO3)c1CC (configuration not stated),-29%,-27%,5%,29µM*,?,18µM*
Cn1cnc2c(cnn2C)c1=N,6%,8%,-1%,10%,-4,-15%
Cc1ccc(S(=O)(=O)NC23CC4CC(CC(C4)C2)C3)cc1,-1%,0%,-2%,?,55,21µM*
COc1ccccc1CNC(=S)Nc1ccc(S(N)(=O)=O)cc1,?,1%,0%,-14%,-5,-19%
O=C(CSc1ccc(-c2ccccc2)nn1)Nc1ccc2c(c1)OCCO2,10%,0%,-1%,?,16,?
C=CCn1c(SCC(=O)Nc2ccccc2C)nc2sc(C)c(C)c2c1=O,-3%,-21%,0%,-26%,6,?
COc1cccc(-c2cc(C(=O)Nc3ccc(F)cc3)[nH]n2)c1,·,·,·,?,·,16µM*
Cc1oc(-c2cccs2)nc1CN1CCC(CO)(CCOc2ccccc2)CC1,3%,11%,3%,?,-83*,?
CCCC(=O)N1CCCC1(C)C(=O)Nc1ccc2cn[nH]c2c1 (configuration not stated),3%,16%,·,-27%,12,-2%
CCOc1ccc(C(=O)NCc2ccc3c(c2)CCN3C(=O)c2ccc(C)cc2)cc1OCC,·,·,·,12µM*,·,13µM*
CCc1ccc(S(=O)(=O)c2nnn3c2nc(N2CCCC(C)C2)c2cc(Cl)ccc23)cc1 (configuration not stated),·,·,·,?,·,7.3µM*
Cc1ccc(NC(=O)CSc2nc3ccccc3c3nc(CCn4c(C)nc5ccccc54)nn23)cc1F,·,·,·,8.2µM*,·,9.2µM*
CCCC(=O)OCc1cnc(C)c2oc(=O)c(C(=O)Nc3ccc(F)cc3C)cc12,·,·,·,?,·,-36%
Cc1ccc(N2C(=O)NC3(CCCCC3)C2=O)cc1,4%,6%,0%,-6%,-6,-16%
COc1ccc(NC(=O)c2ccccc2)cc1NS(=O)(=O)c1ccc(F)cc1,1%,-1%,1%,1%,14,-16%
Cc1ccc(NS(=O)(=O)c2ccc(C(=O)N3CCC3)cc2)cc1,-5%,-14%,-1%,?,41,?
O=C(COC(=O)CNS(=O)(=O)c1ccc(F)c(F)c1F)Nc1ccc(OC(F)F)cc1,9%,1%,-8%,-2%,14,7%
COc1ccc(Cl)cc1Cn1c(C)c(C(=O)NCc2cccc([N+](=O)[O-])c2)sc1=O,0%,2%,·,?,?,?
O=C(CSC1=NCCN1)NC1CCCCCC1,-6%,-17%,-9%,?,-97*,18µM*
Brc1ccc(/C=N/Nc2ncnc3c2cnn3Cc2ccccc2)cc1,18%,16%,3%,18µM*,-11,15µM*
Cc1cccc(-c2nnc3sc(-c4ccccc4)nn23)c1,25%,29%,·,20µM*,-6,13µM*
O=C(CCCCCn1c(=O)c2sccc2n(CC(=O)Nc2cccc(Cl)c2)c1=O)NCc1ccc2c(c1)OCO2,·,·,·,?,·,15µM*
C[C@H](NC(=O)/C(C#N)=C/c1ccc(O)c(O)c1)c1ccccc1,·,·,·,19µM*,·,19µM*
SMILES,HT1080-NT tox,HT1080 IDH1KD tx,uPA generation,TDP1 cell CPT,IL-1B inflam inh,TDP1 cell noCPT
O=C(c1ccoc1)N1CCOc2ccc(CN3CCC(Oc4cccnc4)CC3)cc2C1,·,·,·,3%[9.04 µM],·,-29%
Cn1cnnc1SCC(=O)NC1CCCN(Cc2ccccc2F)C1 (configuration not stated),0%,10%,2%,1%,6,12%
CCOc1ccccc1CNC(=O)c1cnc2sc(N3CCC(C)CC3)nn2c1=O,·,·,·,-19%,·,-11%
COC(=O)c1ccc(C)c(NS(=O)(=O)c2ccc(C)c([N+](=O)[O-])c2)c1,-24%,?,-8%,-24%,19,?
O=C(CN(c1ccc(Cl)c(Cl)c1)S(=O)(=O)c1ccccc1)N1CCc2ccccc2C1,-9%,-29%,-4%,?,-21,29µM*
CC(=O)Nc1ccc(-c2ccnc3c2CC(C)(C(=O)NCc2ccco2)O3)cc1 (configuration not stated),?,2.6µM*,·,1.5µM*,55,1.2µM*
COc1ccc(CN(C)C(=O)C2CCN(S(=O)(=O)c3cccs3)CC2)cc1F,0%,4%,-9%,?,0,?
COc1ccc(/C=N/NC(=O)c2[nH]c3ccc(Br)cc3c2-c2ccccc2)c(C(=O)O)c1OC,23µM*,23µM*,0%,-5%,30,-12%
COc1nn(CC(=O)N2N=C(C)CC2(O)C(F)(F)F)cc1[N+](=O)[O-] (configuration not stated),1%,5%,0%,-20%,9,-4%
CCOC(=O)[C@]12CCCC=C1N(Cc1ccco1)C(=O)[C@H](CC(=O)NCc1cccc3ccccc13)C2,-15%,-4%,·,?,-2,?
COCCCNC(=O)c1c(N)n(/N=C/c2cccnc2)c2nc3ccccc3nc12,8%,16%,-1%,?,?,6.5µM*
O=C(NC(=S)Nc1cccc(Cl)c1N1CCCC1)c1ccc(-c2cccc([N+](=O)[O-])c2)o1,4%[9.24 µM],-29%,·,?,-5,?
CCn1c(COc2cccc(C)c2C)nnc1SCC(=O)N1CCN(c2ccc(OC)cc2)CC1,-8%,-19%,-6%,21µM*,14,21µM*
O=C(C1CCN(C2CCN(CC3CC=CCC3)CC2)CC1)N1CCOCC1 (configuration not stated),-1%,10%,-6%,-1%,-4,8%
CCOC(=O)[C@H]1[C@H]2COc3ccc(C)cc3[C@@H]2N2C(=O)c3cc(Cl)ccc3NC(=O)[C@@]12C,-12%,-9%,16%,?,-27,?
O=C(C[n+]1cc(Br)cc(Br)c1)c1ccc(I)cc1,·,·,·,-14%,·,-25%
NC(=O)CC(NC(=O)c1ccc(Br)cc1)c1ccc(NC2CCCCCCC2)c([N+](=O)[O-])c1 (configuration not stated),?,?,-13%,16µM*,?,16µM*
